Legend:
Assay in all cases: PBM binding z-score (relative to random genomic background probes); higher = stronger binding; sequences stand for … in GC…GCGATTGACAGCGTAGAATGAAGG
[1] = system: FXR:RXRa (NR concentration 270 nM, RXRa partner concentration 90 nM)
Summary of the method: (§1)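 Probes were double-stranded and carried 34-nt variable regions with direct-repeat seeds, single-nucleotide variants, half-site ablations and random human genomic background sequences, printed on custom Agilent 4×180K protein-binding microarrays. Arrays were incubated 1 h with ligand-free nuclear receptor dimers in PBS pH 7.4, 2% milk, 0.02% Triton X-100, 1 mM DTT, 0.2 mg/mL BSA and 0.4 mg/ml salmon testes DNA. Antibodies against each partner (one per run) detected binding, and scanned fluorescence was regression-normalized. Binding z-scores use the random background probes as reference.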

[2] = system: LXRa:RXRa (NR concentration 270 nM, RXRa partner concentration 90 nM)
Summary of the method: as §1

[3] = system: LXRa homodimer (NR concentration 270 nM)
Summary of the method: as §1

[4] = system: LXRb:RXRa (NR concentration 270 nM, RXRa partner concentration 90 nM)
Summary of the method: as §1

[5] = system: LXRb homodimer (NR concentration 270 nM)
Summary of the method: as §1

[6] = system: PPARa:RXRa (NR concentration 270 nM, RXRa partner concentration 90 nM)
Summary of the method: as §1

[7] = system: PPARg:RXRa (NR concentration 180 nM, RXRa partner concentration 90 nM)
Summary of the method: as §1

[8] = system: PPARg:RXRa 270nM:90nM, anti-RXR (NR concentration 270 nM, RXRa partner concentration 90 nM)
Summary of the method: as §1

[9] = system: PPARg:RXRa 30nM:10nM, anti-RXR (NR concentration 30 nM, RXRa partner concentration 10 nM)
Summary of the method: as §1

[10] = system: PPARg:RXRa 90nM:30nM, anti-RXR (NR concentration 90 nM, RXRa partner concentration 30 nM)
Summary of the method: as §1

[11] = system: PPARg:RXRa DBDmut IVT, anti-RXR (DBD mutation: RXRa K156A/R161A, NR concentration 270 nM, RXRa partner concentration 90 nM)
Summary of the method: as §1

[12] = system: PPARg:RXRa IVT, anti-PPARg (NR concentration 270 nM, RXRa partner concentration 90 nM)
Summary of the method: as §1

[13] = system: PPARg DBDmut:RXRa IVT, anti-PPARg (DBD mutation: PPARg1 K132A/R137A, NR concentration 270 nM, RXRa partner concentration 90 nM)
Summary of the method: as §1

[14] = system: PPARg DBDmut IVT, anti-PPARg (DBD mutation: PPARg1 K132A/R137A, NR concentration 270 nM)
Summary of the method: as §1

[15] = system: PPARg homodimer (NR concentration 180 nM)
Summary of the method: as §1

[16] = system: PXR:RXRa (NR concentration 270 nM, RXRa partner concentration 90 nM)
Summary of the method: as §1

[17] = system: PXR homodimer (NR concentration 270 nM)
Summary of the method: as §1

[18] = system: RARa:RXR (NR concentration 270 nM, RXRa partner concentration 90 nM)
Summary of the method: as §1

[19] = system: RARa homodimer (NR concentration 270 nM)
Summary of the method: as §1

[20] = system: RARb:RXRa (NR concentration 270 nM, RXRa partner concentration 90 nM)
Summary of the method: as §1

Row | Sequence | PBM binding z-score [1] | PBM binding z-score [2] | PBM binding z-score [3] | PBM binding z-score [4] | PBM binding z-score [5] | PBM binding z-score [6] | PBM binding z-score [7] | PBM binding z-score [8] | PBM binding z-score [9] | PBM binding z-score [10] | PBM binding z-score [11] | PBM binding z-score [12] | PBM binding z-score [13] | PBM binding z-score [14] | PBM binding z-score [15] | PBM binding z-score [16] | PBM binding z-score [17] | PBM binding z-score [18] | PBM binding z-score [19] | PBM binding z-score [20]
1 | TATTGTAGATCAACAGGAGGTTAAGAAAGATCGA | 0.217 | 1.55 | 0.577 | 1.03 | 0.546 | 1.46 | 0.641 | 0.531 | 0.596 | 0.68 | 0.634 | 1.7 | 1.31 | 1.13 | 0.72 | 0.93 | 0.0451 | 0.904 | 0.431 | 0.665
2 | TCTAGCAGGCCACAGGGTCACTCAAGAGGTACGG | 1.75 | 1.69 | -0.338 | 1.82 | -1.09 | 3.23 | 2.19 | 3.02 | 2.18 | 2.65 | 1.57 | 2.41 | 0.0342 | -1.16 | 1.75 | 2.71 | -0.163 | 3.42 | -0.568 | 2.63
3 | GCGACTGGAGCAAAGCAGGTTACCATAAGGTTGG | -0.343 | -0.594 | -0.842 | -0.498 | -1.26 | 0.27 | 0.477 | -0.112 | -0.43 | -0.311 | 1.03 | 0.463 | -1.39 | -1.59 | 0.00968 | -0.101 | -0.667 | 0.372 | -0.65 | -0.192

Reference: the supplement of paper PMC6555819
